Measurements from PubChem BioAssay (Tox21).
Inconclusive results are not listed. Calls of active or inactive are those of the source. Calls come from the whole dose curve; as a rule, active = well fitted cell-killing curve with a large enough effect in the repeat runs; inconclusive = weak or mixed curves; inactive = no such curve, though single readings can be large or run the other way. Non-standard residues stand in square brackets, D forms with d. Residues, ends and D or L forms follow the SMILES beside them. *: point of attachment. Sta = CC(C)C[C@H](N)[C@@H](O)CC(=O)O; Isovaleryl = CC(C)CC(=O)*

Experiment: qHTS assay to identify small molecule agonists of the peroxisome proliferator-activated receptor delta (PPARd) signaling pathway - cell viability counter screen (AID 743211); note: nearly all actives have a fitted effect of over 55% in size
Conditions: PPARd-bla HEK293H viability, CellTiter-Glo luminescence, 17 h; series mostly up to 62.6 µM
Description: U.S. Tox21 Program National Center for Advancing Translational Sciences [NCATS] NIH Chemical Genomics Center [NCGC] U.S. Environmental Protection Agency [EPA] National Institutes of Environmental Health Sciences [NIEHS] National Toxicology Program [NTP] U.S. Food and Drug Administration [FDA] Tox21 Assay Overview: The peroxisome proliferator-activated receptors (PPARs) are lipid-activated transcription factors of the nuclear receptor superfamily with three distinct subtypes namely PPAR alpha, PPAR delta (PPARd) and PPAR gamma. All these subtypes heterodimerizes with Retinoid X receptor (RXR) and have different physiological functions. […] To identify the compounds that activate PPAR-delta signaling, GeneBLAzer PPAR delta UAS-bla HEK293H cell line (Invitrogen, Carlsbad, CA, USA) containing a beta-lactamase reporter gene under the control of an Upstream Activator Sequence (UAS) was used to screen the Tox21 compound library. The cytotoxicity of the Tox21 compound library against the PPARd-bla cell line was tested in parallel by measuring the cell viability using CellTiter-Glo assay (Promega, Madison, WI) in the same wells.
Tox21 Assay Protocol Summary: PPARd-bla cells were dispensed at 3000 cells/6uL/well in 1536-well black wall/clear bottom plates using a Multidrop Combi (Thermo Fisher Scientific, Waltham, MA) dispenser. After the assay plates were incubated at 37 C and 5% CO2 for 5 h, 23 nL of compounds dissolved in DMSO, positive controls or DMSO only was transferred to the assay plate by a Pintool station (Kalypsys, San Diego, CA). The assay plates were incubated at 37C for 17 h. After 1 uL of LiveBLAzerTM B/G FRET substrate was added using a Bioraptr Flying Reagent Dispenser (FRD) workstation (Beckman Coulter, Indianapolis, IN, USA), the plates were incubated at room temperature for 2 h, and fluorescence intensity was measured by an Envision plate reader (PerkinElmer, Shelton, CT). For cell viability readout that measures cytotoxicity, 3 ul/well of CellTiter-Glo reagent was added into the assay plates using a Bioraptr FRD. After 30 min incubation at room temperature, the luminescence intensity in the plates was measured using a ViewLux plate reader (PerkinElmer).

Structure (SMILES) | outcome
CC(C)OC(=O)C(C(=O)OC(C)C)=C1SC=CS1 | inactive
N=C(N)N | inactive
CCOC(=O)c1ccc(N(C)C)cc1 | inactive
CC1(C)C(=O)C(C)(C)C1=O | inactive
C=C(C)C(=O)OCCCC | inactive
Cc1ccc(O)c([N+](=O)[O-])c1 | inactive
CC(C)(C)OC=O | inactive
COCc1nnc(-c2ccc[n+]([O-])c2)n1-c1c(Cl)c(Cl)cc2[nH]c(=O)c(=O)[nH]c12 | inactive
O=S(=O)(O)CC(O)CCl (stereo not given) | inactive
COC(C)(C)CC(C)=O | inactive
c1coc(Cn2cccc2)c1 | inactive
O=C1CC2(CCCC2)CC(=O)N1CCNCC1COc2ccccc2O1 (stereo not given) | inactive
COCCCOc1cc(C[C@@H](C[C@H](N)[C@@H](O)C[C@H](C(=O)NCC(C)(C)C(N)=O)C(C)C)C(C)C)ccc1OC | inactive
Cc1cc(N)no1 | inactive
Cc1nnc(C(=O)NC(C)(C)c2nc(C(=O)NCc3ccc(F)cc3)c(O)c(=O)n2C)o1 | inactive
CCCCCCCCCCCC(C)=O | inactive
CC(C)(O)CCCC1=CCC(C=O)CC1 (stereo not given) | inactive
CCCCC(CC)CCC(CC(C)C)OS(=O)(=O)O (stereo not given) | inactive
CCCCCCCCCCCCCCCC/C=C/C1CC(=O)OC1=O (stereo not given) | inactive
CC[N+](C)(CC)CC | inactive

Structure (SMILES) | outcome
CCCC[O][Al]([O]CCCC)[O]CCCC | inactive
CCCCC(O)/C=C(C)/C=C/C=C/C(=O)N1CCCC1=O (stereo not given) | inactive
CN(C)c1ccncc1 | inactive
C/C(Cl)=C/CCl | inactive
CN(C)CCc1c[nH]c2ccc(CS(=O)(=O)N3CCCC3)cc12 | inactive
Cc1cc(C)c(C)c(C)c1 | inactive
CCOC(=O)CC | inactive
CC(C)CC(=O)N[C@H](C(=O)N[C@H](C(=O)N[C@@H](CC(C)C)[C@@H](O)CC(=O)N[C@@H](C)C(=O)N[C@@H](CC(C)C)[C@@H](O)CC(=O)O)C(C)C)C(C)C (Isovaleryl-VV[Sta]A[Sta]-OH) | inactive
C[C@]12C=CC(=O)C=C1[C@@H](F)C[C@@H]1[C@@H]2[C@@H](O)C[C@@]2(C)[C@H]1CC[C@]2(O)C(=O)CO | inactive
O=C[C@@H](O)[C@H](O)[C@H](O)CO | inactive
NC(=O)CC[C@@H](N)C(=O)O | inactive
Nc1nc(Cl)cc(Cl)n1 | inactive
CCCc1ncc(C(=O)O)s1 | inactive
NNC(=O)OCc1ccccc1 | inactive
CNC(=O)c1c(I)c(NC(C)=O)c(I)c(C(=O)O)c1I | inactive
CN1CCN(C(=O)C2CCCCC2)CC1 | inactive
COc1cc(NS(=O)(=O)c2ccc(N)cc2)ncn1 | inactive
CC/C=C/CCCCCCCCCCOC(C)=O | inactive
O=c1[nH]c(=O)c2cn[nH]c2[nH]1 | inactive
C=CC(=O)OCCOCCOCC | inactive
